The values below come from PubChem BioAssay (EPA / NIEHS).

Inconclusive results are not listed. Active and inactive are the calls of the source. The calls were made as follows: active = hit-call score of the fitted dose curve at least 0.9, where 1 is the maximum; inconclusive = response in the unintended direction; inactive = score below 0.9.

Retinoic acid receptor alpha (Homo sapiens), sequence (P10276 whole entry, looked up, the tested form may be a part): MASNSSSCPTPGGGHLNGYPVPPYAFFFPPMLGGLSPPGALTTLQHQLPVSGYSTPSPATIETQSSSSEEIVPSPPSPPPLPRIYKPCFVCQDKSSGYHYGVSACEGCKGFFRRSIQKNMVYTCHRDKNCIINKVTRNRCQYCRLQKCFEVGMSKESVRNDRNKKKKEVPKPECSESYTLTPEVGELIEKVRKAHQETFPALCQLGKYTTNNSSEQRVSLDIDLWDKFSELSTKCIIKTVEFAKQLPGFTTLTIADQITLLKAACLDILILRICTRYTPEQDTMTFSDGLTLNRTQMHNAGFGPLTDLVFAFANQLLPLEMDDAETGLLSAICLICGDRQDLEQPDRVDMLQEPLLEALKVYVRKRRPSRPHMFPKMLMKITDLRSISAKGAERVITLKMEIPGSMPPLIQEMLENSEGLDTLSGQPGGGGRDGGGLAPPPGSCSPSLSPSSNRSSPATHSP
human Retinoic Acid Receptor beta (RARb), RARB (gene 5915), sequence (P10826 whole entry, looked up, the tested form may be a part): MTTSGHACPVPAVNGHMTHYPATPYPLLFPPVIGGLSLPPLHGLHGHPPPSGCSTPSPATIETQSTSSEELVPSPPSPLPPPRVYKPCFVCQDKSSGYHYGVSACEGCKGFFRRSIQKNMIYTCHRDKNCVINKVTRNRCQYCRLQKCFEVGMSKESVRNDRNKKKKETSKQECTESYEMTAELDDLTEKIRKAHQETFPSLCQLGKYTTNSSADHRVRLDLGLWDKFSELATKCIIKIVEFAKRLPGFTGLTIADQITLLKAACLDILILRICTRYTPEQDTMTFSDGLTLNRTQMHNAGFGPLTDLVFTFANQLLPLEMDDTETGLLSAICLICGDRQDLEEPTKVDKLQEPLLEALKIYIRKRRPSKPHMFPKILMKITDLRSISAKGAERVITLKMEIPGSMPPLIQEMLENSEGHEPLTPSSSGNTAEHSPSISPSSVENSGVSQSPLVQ

One experiment deals with human Retinoic Acid Receptor beta (RARb), RARB (gene 5915) (UniProt P10826). The experiment in a line: ATG_RARb_TRANS: Attagene TRANS-FACTORIAL HepG2 Assay for human Retinoic Acid Receptor beta (AID 2283004). The method in brief:
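HepG2 cells were transiently transfected with GAL4-UAS reporter units that report activity of exogenous chimeric NR-Gal4 proteins, then exposed to compound for 24 h. Reporter mRNA was quantified by RT-PCR with capillary electrophoresis fluorescence, as gain of signal over DMSO.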
For `Cc1nccn1-c1ccc(Sc2cccc(C3(C(N)=O)CCOCC3)c2)cc1`, the outcome was inactive.
For the compound `FC(F)=C(F)C(F)(F)C(F)(F)C(F)(F)C(F)(F)C(F)(F)C(F)(F)F`, the call was inactive.
The same measure, in the same setting: in the case of `c1ccc2cc3ccccc3cc2c1` it was “inactive”; in that of `Cc1cccc(O)c1C`, “inactive”; in that of `OCCC(F)(F)C(F)(F)C(F)(F)C(F)(F)F`, “inactive”.
Same read-out and setting: the value for `O=S(=O)(O)CCC(F)(F)C(F)(F)C(F)(F)C(F)(F)C(F)(F)C(F)(F)F` was “inactive”.
On to `O=C(Cl)C(F)(F)C(F)(F)C(F)(F)C(=O)Cl`, for which the result was inactive.
On the same count and under the same terms, in the case of `CC(C)c1nnc2ccc(-c3ocnc3-c3cc(F)ccc3F)cn12` it was “inactive”; in that of `O=C(O)CO`, “inactive”.
Still for that read-out and setting: in the case of `Cn1cc[nH]c1=S` it was “inactive”; in that of `C[Si](C)(C)C(F)(F)C(F)(F)C(F)(F)F`, “inactive”.

A further experiment has as its target Retinoic acid receptor alpha (Homo sapiens) (UniProt P10276). The experiment in a line: ATG_RARa_TRANS: Attagene TRANS-FACTORIAL HepG2 Assay for human Retinoic Acid Receptor alpha (RARa) (AID 2283005). The method in brief:
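HepG2 transiently transfected with multiplex GAL4-UAS reporter units including a human RARa–GAL4 chimera; 24 h compound exposure. Reporter mRNA quantified by RT-PCR, 6-FAM labeling and capillary electrophoresis; gain of signal versus DMSO.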
For `Cc1nccn1-c1ccc(Sc2cccc(C3(C(N)=O)CCOCC3)c2)cc1`, the outcome was inactive.
On the same count and under the same terms, in the case of `FC(F)=C(F)C(F)(F)C(F)(F)C(F)(F)C(F)(F)C(F)(F)C(F)(F)F` it was “inactive”.
The same measure, in the same setting: in the case of `Cc1cccc(O)c1C` it was “inactive”.
Still for that read-out and setting: the value for `OCCC(F)(F)C(F)(F)C(F)(F)C(F)(F)F` was “inactive”.
On to `O=S(=O)(O)CCC(F)(F)C(F)(F)C(F)(F)C(F)(F)C(F)(F)C(F)(F)F`, for which the outcome was inactive.
The same measure, in the same setting: the value for `O=C(Cl)C(F)(F)C(F)(F)C(F)(F)C(=O)Cl` was “inactive”; that for `OCc1c[nH]c2ccccc12` was “inactive”.
Still for that read-out and setting: in the case of `S=P(N1CC1)(N1CC1)N1CC1` it was “inactive”; in that of `CC(C)c1nnc2ccc(-c3ocnc3-c3cc(F)ccc3F)cn12`, “inactive”.
In the case of `CCCCCCCC1CCC(=O)O1` (centres undefined), the compound was called inactive.
The same measure, in the same setting: the value for `O=C(O)CO` was “inactive”; that for `O=S(=O)(O)c1ccc(N=Nc2c(O)ccc3cc(S(=O)(=O)O)ccc23)cc1` was “inactive”; that for `C[Si](C)(C)C(F)(F)C(F)(F)C(F)(F)F` was “inactive”.
